The record followed here is PubChem BioAssay.

Assay [1] can be described thus: binders of probe aFSTL3 on microarray, primary screen, stem cell growth factor project, biochemical, small-molecule microarray, fluorescence 635/667 (AID 1064).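 Also: measures binding of the biotinylated anti-FSTL3 antibody to printed compounds.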 The following applies: higher = more signal.
Assay [2] is described as follows: binders from COS7 lysate, DM2A8 probe, primary screen, torsin A project, cell lysate, small-molecule microarray, fluorescence 635/667 (AID 1065). The following applies: higher = more signal, COS7 lysate expressing mutant human TOR1A.
Assay [3] can be described thus: binders of probe aFGF2 on microarray, primary screen, stem cell growth factor project, biochemical, small-molecule microarray, fluorescence 635/667 (AID 1067).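 Also: measures binding of biotinylated aFGF2 protein to printed compounds on slides; z-score merges feature fluorescence and signal-to-noise across triplicate slides.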 Particulars: higher = more signal.
Assay [4] in a line: binders of probe aFGF10 on microarray, primary screen, stem cell growth factor project, biochemical, small-molecule microarray, fluorescence 635/667 (AID 1071).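 Also: score merges 667 nm spot intensity and signal to noise from triplicate slides.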 Particulars: higher = more signal.
Assay [5] addresses Neurogenic locus notch homolog protein 2 (Homo sapiens) (UniProt Q04721). Kind of assay: Notch2 binders on small-molecule microarrays, primary screen, biochemical, small-molecule microarray, 635 nm fluorescence, stem cell growth factors (AID 1073). Particulars: Notch2 binding, higher = more signal.
Assay [6] has as its target Pro-neuregulin-1, membrane-bound isoform (Homo sapiens) (UniProt Q02297). Kind of assay: NRG1 binders on small-molecule microarrays, primary screen, psychiatric disease protein project, biochemical, small-molecule microarray, fluorescence 635/667 (AID 1075).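 Also: score combines 667 nm spot fluorescence with signal to noise.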 Particulars: NRG1 binding, 635 nm fluorescence, higher = more signal.
For assay [7], the system named is Neuregulin-1 EGF-like domain. Kind of assay: binders of neuregulin-1 EGF-like domain, primary screen, biochemical, small-molecule microarray, 635 nm fluorescence (AID 1081).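 Also: binding of the protein to compounds printed on small-molecule microarray slides.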 The following applies: small-molecule microarray binding, higher = more signal.
Assay [8] is described as follows: FRG1 promoter luciferase signal modulators, primary screen, FRG1 inhibition for FSHD, cell-based, C2C12 myotubes, firefly/Renilla luciferase, luminescence (AID 1084). The following applies: higher = more signal, called active from +8 up or from −8 down.
A short description of assay [9]: binders of probe aFST on microarray, primary screen, stem cell growth factor project, biochemical, small-molecule microarray, fluorescence 635/667 (AID 1086).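 Also: score merges 667 nm fluorescence with signal-to-noise of each printed compound spot.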 Particulars: higher = more signal.
Assay [10] is described as follows: binders of probe aHhip on microarray, primary screen, stem cell growth factor project, biochemical, small-molecule microarray, fluorescence 635/667 (AID 1087).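 Also: score merges spot fluorescence at 667nm with spot signal to noise ratio.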 The following applies: higher = more signal.
The subject of assay [11] is PRMT1 (protein arginine N-methyltransferase 1). In words: PRMT1 binders on small-molecule microarrays, primary screen, biochemical, small-molecule microarray, 635 nm fluorescence (AID 1088).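 Also: binding of Prmt1 protein to compounds spotted on small-molecule microarray slides.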 Particulars: small-molecule microarray binding, higher = more signal.
Assay [12] in a line: yeast growth modulation, basal conditions, primary screen, YJM789 clinical isolate, OD600, 24 h (AID 1089).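 Also: growth of clinical yeast isolate S. cerevisiae YJM 789 seeded 1000 cells per well; test concentration not given here.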 Particulars: S. cerevisiae YJM789 growth, higher = more signal, called active from +8 up or from −8 down.
A short description of assay [13]: fission yeast growth modulation, primary screen, strain 972, OD600, 24 h, no modulator (AID 1090).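 Also: basal condition with compound alone and no growth modifier present; test concentration not given here.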 Particulars: S. pombe 972 growth, higher = more signal, called active from +8 up or from −8 down.
Assay [14] in a line: S. cerevisiae growth modulation with rapamycin, primary screen, strain BY4716, OD600, 96 h (AID 1091). Also: test concentration not given here. Particulars: higher = more signal, called active from +8 up or from −8 down.
Assay [15] concerns the target Torsin-1A-interacting protein 2 (Homo sapiens) (UniProt Q8NFQ8). Kind of assay: LULL1 binders on small-molecule microarray, primary screen, cell lysate, human LULL1 lysate, 635/667 nm fluorescence (AID 1092).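 Also: score merges per-feature 667 nm fluorescence with signal-to-noise.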 The following applies: hLULL1 lysate binding, 635 nm fluorescence, higher = more signal.
Assay [16] is described as follows: E. coli growth modulation, two-sided OD650, primary screen, E. coli filamentation project, strain DRC41, 24 h (AID 1093).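 Also: MC1000 strain lacking acrAB efflux and sulA so SOS filamentation is blocked; test concentration not given here.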 The following applies: OD650, 24 h, higher = more signal, called active from +8 up or from −8 down.
Assay [17] is described as follows: small-molecule microarray binders of probe aLefty2, primary screen, biochemical, biotinylated probe, 635/667 nm fluorescence (AID 1094).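 Also: score merges spot fluorescence near 667 nm with spot signal-to-noise ratio.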 The following applies: higher = more signal.
Assay [18] concerns Noggin (protein binding on small-molecule microarray). In words: Noggin binders on small-molecule microarray, primary screen, biochemical, 635/667 nm fluorescence (AID 1095).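 Also: score merges 667 nm feature fluorescence with signal to noise over triplicate slides.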 Particulars: 635 nm fluorescence, higher = more signal.
Assay [19] concerns the target Neurogenic locus notch homolog protein 3 (Homo sapiens) (UniProt Q9UM47). Kind of assay: NOTCH3 binders on small-molecule microarray, primary screen, biochemical, 635/667 nm fluorescence (AID 1096). Particulars: NOTCH3 binding, 635 nm fluorescence, higher = more signal.
Assay [20] in a line: small-molecule microarray binders of probe aEGFR, primary screen, biochemical, biotinylated probe, 635/667 nm fluorescence (AID 1097).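 Also: probe is a biotinylated anti-EGFR antibody binding compounds printed on slides; score combines fluorescence near 667 nm and signal to noise of each spot.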 The following applies: higher = more signal.

Molecules are shown by their SMILES. Activity calls are given as the source filed them.

Pro-neuregulin-1, membrane-bound isoform (Homo sapiens), sequence (Q02297 whole entry, looked up, the tested form may be a part, canonical isoform): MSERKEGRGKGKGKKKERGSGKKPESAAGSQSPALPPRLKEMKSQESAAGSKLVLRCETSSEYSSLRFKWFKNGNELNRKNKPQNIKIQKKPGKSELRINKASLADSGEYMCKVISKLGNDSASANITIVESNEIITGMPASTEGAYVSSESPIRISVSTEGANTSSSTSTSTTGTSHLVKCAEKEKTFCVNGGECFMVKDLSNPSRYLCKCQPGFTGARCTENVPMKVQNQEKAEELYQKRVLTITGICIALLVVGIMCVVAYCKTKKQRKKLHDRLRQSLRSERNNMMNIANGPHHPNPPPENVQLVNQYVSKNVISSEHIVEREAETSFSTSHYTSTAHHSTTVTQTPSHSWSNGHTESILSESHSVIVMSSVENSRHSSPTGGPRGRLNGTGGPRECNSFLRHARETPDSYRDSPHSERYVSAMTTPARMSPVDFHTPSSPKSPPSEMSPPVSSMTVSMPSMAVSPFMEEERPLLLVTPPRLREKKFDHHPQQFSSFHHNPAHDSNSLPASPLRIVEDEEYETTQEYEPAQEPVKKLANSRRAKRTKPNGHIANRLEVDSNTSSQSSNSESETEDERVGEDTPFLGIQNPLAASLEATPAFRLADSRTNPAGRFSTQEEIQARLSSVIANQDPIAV
Neurogenic locus notch homolog protein 2 (Homo sapiens), sequence (Q04721 whole entry, looked up, canonical isoform): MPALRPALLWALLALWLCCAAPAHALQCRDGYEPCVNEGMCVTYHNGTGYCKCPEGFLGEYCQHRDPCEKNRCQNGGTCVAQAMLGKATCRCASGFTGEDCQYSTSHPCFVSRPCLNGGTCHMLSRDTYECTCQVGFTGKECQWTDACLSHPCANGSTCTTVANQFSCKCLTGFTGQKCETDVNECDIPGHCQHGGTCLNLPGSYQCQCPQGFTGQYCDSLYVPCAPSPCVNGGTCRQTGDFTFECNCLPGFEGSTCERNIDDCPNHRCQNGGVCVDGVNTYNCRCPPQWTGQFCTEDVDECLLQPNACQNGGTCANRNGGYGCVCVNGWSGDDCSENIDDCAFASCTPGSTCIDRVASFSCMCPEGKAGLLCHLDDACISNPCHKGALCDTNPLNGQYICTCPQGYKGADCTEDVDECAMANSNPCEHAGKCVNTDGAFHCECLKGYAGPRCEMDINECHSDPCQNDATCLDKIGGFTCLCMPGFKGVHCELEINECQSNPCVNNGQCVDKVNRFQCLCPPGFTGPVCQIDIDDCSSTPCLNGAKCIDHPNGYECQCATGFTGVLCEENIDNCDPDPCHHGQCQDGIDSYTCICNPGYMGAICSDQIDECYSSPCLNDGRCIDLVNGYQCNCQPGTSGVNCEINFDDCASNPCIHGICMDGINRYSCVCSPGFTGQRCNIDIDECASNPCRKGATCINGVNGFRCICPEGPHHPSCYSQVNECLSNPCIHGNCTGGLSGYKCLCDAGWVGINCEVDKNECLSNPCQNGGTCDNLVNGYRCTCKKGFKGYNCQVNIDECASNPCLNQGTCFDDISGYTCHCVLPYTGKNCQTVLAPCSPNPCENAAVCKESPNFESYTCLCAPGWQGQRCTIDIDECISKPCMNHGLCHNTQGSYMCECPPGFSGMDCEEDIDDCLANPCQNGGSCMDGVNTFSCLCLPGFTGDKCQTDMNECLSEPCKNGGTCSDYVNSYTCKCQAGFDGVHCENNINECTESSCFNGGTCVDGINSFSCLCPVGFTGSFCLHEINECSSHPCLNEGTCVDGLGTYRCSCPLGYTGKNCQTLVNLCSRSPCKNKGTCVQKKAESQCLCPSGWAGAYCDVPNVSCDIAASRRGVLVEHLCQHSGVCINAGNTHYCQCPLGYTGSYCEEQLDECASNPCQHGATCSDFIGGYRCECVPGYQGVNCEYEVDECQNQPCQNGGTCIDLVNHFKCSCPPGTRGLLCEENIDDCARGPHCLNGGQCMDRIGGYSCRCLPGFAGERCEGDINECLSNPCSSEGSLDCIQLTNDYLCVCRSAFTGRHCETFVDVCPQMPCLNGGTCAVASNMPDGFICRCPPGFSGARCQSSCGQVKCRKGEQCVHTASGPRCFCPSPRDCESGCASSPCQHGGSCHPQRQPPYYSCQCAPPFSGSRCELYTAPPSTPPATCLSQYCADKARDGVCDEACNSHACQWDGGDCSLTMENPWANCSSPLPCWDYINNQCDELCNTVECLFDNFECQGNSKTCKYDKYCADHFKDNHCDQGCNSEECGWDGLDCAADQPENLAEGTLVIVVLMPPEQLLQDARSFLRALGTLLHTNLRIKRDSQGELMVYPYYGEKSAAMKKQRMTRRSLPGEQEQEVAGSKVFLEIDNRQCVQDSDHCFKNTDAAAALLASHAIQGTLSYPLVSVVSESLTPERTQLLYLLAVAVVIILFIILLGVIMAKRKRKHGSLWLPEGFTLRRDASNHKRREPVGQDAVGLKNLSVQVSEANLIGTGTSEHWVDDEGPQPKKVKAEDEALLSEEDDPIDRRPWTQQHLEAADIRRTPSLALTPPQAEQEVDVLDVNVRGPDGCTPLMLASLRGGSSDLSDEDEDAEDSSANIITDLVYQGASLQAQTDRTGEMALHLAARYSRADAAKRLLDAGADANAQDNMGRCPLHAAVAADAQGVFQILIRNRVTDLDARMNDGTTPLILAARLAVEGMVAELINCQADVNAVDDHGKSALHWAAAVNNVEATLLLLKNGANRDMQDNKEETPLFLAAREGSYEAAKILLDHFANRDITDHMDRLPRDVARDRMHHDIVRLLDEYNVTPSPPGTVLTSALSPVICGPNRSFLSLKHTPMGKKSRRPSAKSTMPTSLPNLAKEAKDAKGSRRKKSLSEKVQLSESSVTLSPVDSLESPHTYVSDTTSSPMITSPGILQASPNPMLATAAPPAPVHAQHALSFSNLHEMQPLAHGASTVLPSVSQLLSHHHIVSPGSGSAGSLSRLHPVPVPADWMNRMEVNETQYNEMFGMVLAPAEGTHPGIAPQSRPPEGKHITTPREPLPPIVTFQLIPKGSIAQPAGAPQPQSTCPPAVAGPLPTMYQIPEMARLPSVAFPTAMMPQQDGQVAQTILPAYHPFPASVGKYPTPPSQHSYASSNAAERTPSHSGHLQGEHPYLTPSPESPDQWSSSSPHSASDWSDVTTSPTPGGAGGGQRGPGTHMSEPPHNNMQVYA
Torsin-1A-interacting protein 2 (Homo sapiens), sequence (Q8NFQ8 whole entry, looked up): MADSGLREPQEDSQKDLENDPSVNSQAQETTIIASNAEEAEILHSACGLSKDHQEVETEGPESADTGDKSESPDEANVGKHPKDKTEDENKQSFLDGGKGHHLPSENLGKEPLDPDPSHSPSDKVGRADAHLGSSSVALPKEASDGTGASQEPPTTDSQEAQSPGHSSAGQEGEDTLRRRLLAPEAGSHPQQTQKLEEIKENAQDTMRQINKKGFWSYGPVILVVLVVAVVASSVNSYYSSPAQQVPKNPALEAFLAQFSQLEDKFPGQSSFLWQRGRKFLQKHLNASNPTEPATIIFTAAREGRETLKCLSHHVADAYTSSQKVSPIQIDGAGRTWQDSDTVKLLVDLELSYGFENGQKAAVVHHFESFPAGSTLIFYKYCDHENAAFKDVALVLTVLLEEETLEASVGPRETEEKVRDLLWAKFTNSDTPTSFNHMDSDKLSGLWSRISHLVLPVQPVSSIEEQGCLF

As for `COCCOC(=O)N1C(=O)[C@@]2(c3cc(C#CCCO)ccc31)[C@H](C(N)=O)[C@H]1C(=O)O[C@H](c3ccccc3)[C@H](c3ccccc3)N1[C@@H]2c1ccccc1OCCO`, the composite z-score in [1] was -0.352; in [2], 0.755; in [3], -0.0579; in assay [4], 0.658; in assay [5] it was 1.11; in assay [6], 1.43. The composite z-score in assay [7] was 1.19; in [9] it was 0.52; in assay [10] it was 0.219; in assay [11], 1.54; in assay [15], 2.15; in [17], 0.319. Further, the composite z-score in assay [18] was found to be 0.989; in assay [19] it was 1.15; in assay [20], 0.105. The z-score in assay [8] is -0.96 (inactive); in [12] it was 1.85 (inactive); in assay [13], 1.17 (inactive); in assay [14] it was 3.4 (inactive); in assay [16] it was -0.497 (inactive).
In the case of `C=CCC(OC(C)=O)[C@@H]1[C@@H](N(Cc2cccc3ccccc23)C(=O)c2ccc(-c3ccccc3)cc2)c2cc(OCCCO)ccc2N1C(=O)Cc1ccc2ccccc2c1` (stereo not given in full), the composite z-score in assay [1] was -0.141; in assay [2], 0.14; in [3], -0.0171; in assay [4] it was -0.272; in [5] it was 0.07; in [6] it was 0.022. In addition, the composite z-score in assay [7] is -0.374; in assay [9], 0.481; in assay [10], -0.134; in assay [11] it was 0.157; in [15], 0.893; in assay [17], -0.145. The composite z-score was -0.109 in assay [18], 0.397 in assay [19] and -0.112 in assay [20]. Also, the z-score was -0.94 (inactive) in [8]; -0.616 (inactive) in [12]; 0.072 (inactive) in assay [13]; -0.26 (inactive) in assay [14]; -0.741 (inactive) in assay [16].
For the compound `[N-]=[N+]=Nc1ccccc1[C@@H]1OC(c2ccc(OCCCO)cc2)=N[C@]1(Cc1ccccc1)C(=O)NCCN1CCOCC1`, the composite z-score is -0.0258 in [1]; 2.32 in [2]; -0.001 in assay [3]; 0.916 in [4]; 1.21 in [5]; -0.238 in assay [6]. The composite z-score in assay [7] was found to be 1.33; in assay [9] it was 1.26; in [10], 0.24; in assay [11], 0.547; in assay [15] it was 3.51; in assay [17], 0.0787. In addition, the composite z-score was 0.762 in [18], 1.09 in [19] and -0.0106 in [20]. The z-score in [8] is -0.906 (inactive); in assay [12], -0.312 (inactive); in assay [13], -1.36 (inactive); in [14] it was 0.152 (inactive); in assay [16], 0.382 (inactive).
Regarding `CN(C)C(=O)[C@]1(Cc2ccccc2)N=C(c2ccc(OCCCO)cc2)O[C@@H]1c1ccccc1CN=[N+]=[N-]`, the composite z-score was -0.106 in assay [1]; 1.31 in [2]; -0.0465 in assay [3]; 1.18 in assay [4]; 1.62 in [5]; 1.33 in assay [6]. Moreover, the composite z-score in [7] was 1.22; in assay [9], 0.879; in assay [10] it was -0.126; in assay [11] it was 1.53; in assay [15], 3.15; in assay [17], -0.0153. For the same compound, the composite z-score in assay [18] is 0.605; in assay [19], 1.07; in [20] it was 0.0176. Also, the z-score in [8] is -0.783 (inactive); in assay [12], -1.8 (inactive); in [13], -0.531 (inactive); in assay [14], -0.293 (inactive); in assay [16], 0.702 (inactive).
With `CCCCC(=C=CC[C@H](O)c1ccc(CO)o1)CCO`, the composite z-score in [1] is -0.388; in [2] it was 1.03; in [3], -0.109; in assay [4], 0.0582; in assay [5] it was 0.165; in assay [6], 1.75. Besides, the composite z-score in [7] is 1.2; in [9], 0.0508; in [10], 0.0373; in assay [11] it was 1.49; in assay [15], 1.59; in [17], -0.258. Besides, the composite z-score was 1.31 in assay [18], 0.683 in assay [19] and -0.0041 in assay [20]. Moreover, the z-score in [8] is 0.0699 (inactive); in [12], 0.978 (inactive); in assay [13], -1.17 (inactive); in [14] it was -0.0978 (inactive); in assay [16] it was -0.14 (inactive).
